Bioassay records deposited in PubChem by National Center for Advancing Translational Sciences (NCATS).
IL1B secr inh = inhibitors of inflammasome signaling (IL-1 beta secretion). THP-1 LPS/ATP IL-1B secretion, AlphaLISA, 16 h; active compounds read low. activity change, % at 57.5 µM. 4.7% of 360,000 active. AID 743279; in the data active = activity change below about -50%; inconclusive = mostly about -30% to -49%; also: % is scaled to controls: 0 for no effect and ±100 for the full control effect
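Secreted IL-1B measured by AlphaLISA bead assay after 16 h compound exposure of THP-1 cells; compounds (final up to 57.5 uM) added 1 h before LPS (250 ng/mL) and ATP (1.25 mM) stimulation; lower signal means less secretion.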
DT40 TDP1 no CPT = qHTS for Inhibitors of human tyrosyl-DNA phosphodiesterase 1 (TDP1): qHTS in cells in absence of CPT; DT40 Tdp1-/- hTDP1 cells, no CPT, ATP luminescence, 48 h; Potency, µM (highest dose often 46.2 µM), for the others: at the top dose activity change, negative = growth inhibition, usual class: inhibitors; 15% of 420,000 active; AID 686978, 2013; also: potency is read from the fitted curve at half-maximal effect; % is scaled to controls: 0 for no effect and ±100 for the full control effect; nearly all actives have a fitted effect of over 55% in size
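A cellular qHTS used chicken DT40 cells lacking endogenous Tdp1 but carrying stably transfected human TDP1. Compounds were applied without camptothecin, and cell growth kinetics were judged by ATP-dependent luminescence after ≥48 hr.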
TDP1 cell CPT = DT40-hTDP1 cell growth loss with CPT | chicken DT40 Tdp1-/-;hTDP1 cells + 20 nM CPT, ATP luminescence, 48 h | Potency, µM (top dose mostly 46.2 µM), inactives show top-dose activity change, negative = growth inhibition, most hits filed as inhibitors | 12% of 420,000 active; also: potency is read from the fitted curve at half-maximal effect; % is scaled to controls: 0 for no effect and ±100 for the full control effect; nearly all actives have a fitted effect of over 55% in size
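Cell growth measured by CellTiter-Glo luminescence after a minimum 48 h, 37 C compound exposure with 20 nM CPT in Tdp1-knockout DT40 cells stably expressing hTDP1, seeded 400/well; qHTS titration format.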
ClpP mod = qHTS Assay for Activators of ClpP. ATP-dependent Clp protease proteolytic subunit (Bacillus subtilis (strain 168)), P80244. purified B. subtilis ClpP, FRET peptide cleavage, 20 min. Potency, µM (top dose mostly 57.5 µM), inactives show top-dose activity change, negative = active. 1.9% of 340,000 active. AID 651965, 2013; active = well fitted falling curve with a large enough effect; inconclusive = small, poorly fitted or top-dose-only effect; inactive = no such curve, though single readings can be large or run the other way; also: potency is read from the fitted curve at half-maximal effect; the source files actives as falling curves though it sought activators and does not explain the sign; nearly all actives have a fitted effect of over 65% in size
Target sequence (P80244 whole entry, looked up): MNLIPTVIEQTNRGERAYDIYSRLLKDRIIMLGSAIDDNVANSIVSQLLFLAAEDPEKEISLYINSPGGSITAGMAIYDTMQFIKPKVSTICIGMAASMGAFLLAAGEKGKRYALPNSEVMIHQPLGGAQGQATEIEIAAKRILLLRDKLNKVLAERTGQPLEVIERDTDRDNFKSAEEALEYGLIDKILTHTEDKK
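ClpP 10 microg/mL final, pH 8 Tris/KCl buffer with BSA, glycerol, Tween-20; compound pinned in; FRET-FV substrate; RT 20 min; Ex320/Em430; ΔFRET vs ADEP 5.8 microM, DMSO, no enzyme.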
DRD3 antagonist = D3 dopamine receptor (human) antagonism; 2.5% of 360,000 active; AID 652054; D3R cells, DiscoveRx beta-arrestin luminescence, antagonist mode; active compounds read low; max response, negative = inhibition, %; in the data active = max response below about -50%; inconclusive = no clear call, values can overlap the other calls; also: % is scaled to controls: 0 for no effect and ±100 for the full control effect
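Cells expressing the human receptor were seeded at 1500 cells/well, incubated overnight at 37 degrees C in 5% CO2, then exposed to library compounds with dopamine controls for 90 minutes at 37 degrees C before luminescent detection.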
DRD3 agonist = D3 dopamine receptor (human) agonism. P35462. D3R DiscoveRx beta-arrestin cells, luminescence, 90 min. 0.58% of 410,000 active. max activation, %; in the data active = max activation above about 30%; also: 0% is about no effect
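Agonist mode: compounds and dopamine controls were applied to plated cells for 90 min at 37 degrees C after an overnight attachment at 1500 cells/well. Luminescent read-out followed 30 - 60 minutes at room temperature with DiscoveRx detection reagent.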
* marks the source's active call; other numbers are inactive results; ? = inconclusive; · = not tested or not shown. This is a sample that favours compounds with a hit; in the whole collection about 21% have one here. Unless noted, calls follow the shape of the dose curve; as a rule, active = well fitted inhibition curve with a large enough effect; inconclusive = small, poorly fitted or top-dose-only effect; inactive = flat fitted curve, though single readings scatter.

SMILES	IL1B secr inh	DT40 TDP1 no CPT	TDP1 cell CPT	ClpP mod	DRD3 antagonist	DRD3 agonist
COc1ccc(C)cc1S(=O)(=O)N1CCN(c2cccc(Cl)c2)CC1	·	?	21µM*	-2%	·	-11
O/N=C/c1cccc[n+]1CCCCCC[n+]1ccccc1/C=N/O	-6	14%	4%	0%	11	2
Cc1nc(N2CCCCC2)nc(N2CCCCC2)c1C=O	34	?	-7%	·	14	2
COCCCN1C(=O)C(CC(=O)NCc2cccc3ccccc23)CC(C(=O)N(C(C)C)C(C)C)=C1C (configuration not stated)	-26	?	-24%	-6%	-28	-10
COc1cc(/C=C2/CCC/C(=C\c3cc(O)c(OC)c(Cl)c3)C2=O)cc(Cl)c1O	-107*	10µM*	10µM*	3%	?	-7
Nc1ncnc2c1nc(Sc1ccc(Cl)cc1)n2[C@@H]1O[C@@H]2COP(=O)(O)O[C@H]2[C@H]1O	1	-9%	-14%	-1%	0	-12
CCC(=O)Nc1ccc(N2CCCCC2)cc1	-11	-7%	?	-3%	-16	-14
Cc1ccc(CNC(=O)c2cc3c(=O)n(Cc4cccnc4)ccc3nc2C)cc1	·	-20%	-14%	28µM*	·	7
CC#CCOCC1CNC(=O)O1 (configuration not stated)	4	-3%	-8%	1%	9	1
Cc1cccc(OCc2nnc(SCC(=O)Nc3ccc(N4CCOCC4)cc3)o2)c1	28	-9%	-5%	·	-8	1
Cc1cccn2c(=O)c3cc(C(=O)NCc4cccnc4)c(=N)n(CCCO)c3nc12	·	-13%	-2%	4%	·	5
CN(Cc1ccccc1)c1ccc(-c2nc(-c3ccccn3)no2)cc1[N+](=O)[O-]	·	18µM*	?	2%	·	34*
CC1(C(=O)NCc2cccc3ccccc23)CCN1C(=O)C1(c2ccccc2)CC1 (configuration not stated)	-3	?	?	1%	6	2
CC(C)N(C)S(=O)(=O)c1ccc(NC(=O)CSC(=S)N2CCCC2)cc1	23	-7%	-11%	-2%	-12	-12
COc1ccc(Cl)cc1C(=O)N1CCN(Cc2ccc3c(c2)OCO3)CC1	-8	-27%	?	0%	17	-5
CC(C)(C)c1ccc(OCC(=O)NCC2(N3CCOCC3)CCCCC2)cc1	·	16µM*	13µM*	1%	·	-13
CCc1cc2c(=O)n(Cc3ccco3)c(SCC(=O)N3CCCc4ccccc43)nc2s1	-27	?	26µM*	-4%	4	5
CCC1=NN=C(c2ccc(F)cc2)C(c2c[nH]c3ccccc23)N1O (configuration not stated)	9	?	-8%	1%	6	0
Cc1ccc(C(=O)Nc2nc(C(N)C(C)C)cs2)cc1 (configuration not stated)	?	16µM*	?	-5%	8	2
CCOc1ccccc1NC(=O)C1CCN(S(=O)(=O)c2cccc3nonc23)CC1	·	?	-12%	2%	·	2
O=C(Nc1ccc(-c2nc3ccccc3s2)cc1)c1cc(-n2cnnc2)ccc1Cl	-84*	13µM*	23µM*	?	23	16
CCCCCc1cc(O)c2c(C)cc(=O)oc2c1	-25	16µM*	23µM*	-4%	-26	3
